# Source: PubChem BioAssay AID2685 (National Center for Advancing Translational Sciences (NCATS), 2010)
# Screen size: about 320,000 compounds; about 2,100 (0.66%) were called active. Not shown: some 53% with an inconclusive outcome. Calls follow the shape of the dose curve; as a rule, active = well fitted inhibition curve with a large enough effect in the signal ratio, with a control signal flat (not every such curve was filed as active); inconclusive = small, poorly fitted or top-dose-only effect, or effect the other way, or a change in a side signal; inactive = flat fitted curve, though single readings scatter; the % refers to the signal ratio. The list comes from a sample in which actives are over-represented; it also holds similar structures and randomly drawn compounds.
# Assay: qHTS Assay for Lipid Storage Modulators in Drosophila S3 Cells;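 as to cell number change: cells counted by Cell Tracker Red CMTPX staining in the red channel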; as to lipid storage change, negative = inhibition: % is scaled to controls: 0 for no effect and ±100 for the full control effect
# Conditions: BODIPY lipid droplet fluorescence, 18-24 h, cells fed with added oleic acid; cell number change: measured here: cell count max response; series mostly up to 46.1 µM; lipid storage change, negative = inhibition: at the top concentration
# Summary of the method: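 Drosophila S3 cells got compounds at several concentrations plus oleic acid (400 uM solution). Laser-scanning cytometry with 488 nm excitation read lipid droplets at 500-530 nm and cells at 575-640 nm. Percent activity was relative to 20 uM Triacsin C.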
# Potency is read from the fitted curve at half-maximal effect.
Structure (SMILES),outcome,cell number change,Potency,"lipid storage change, negative = inhibition"
CN(C)c1ccc(C(=S)N2CCN(Cc3ccccc3)CC2)cc1,–,-4.36%,–,10.1% (inactive)
CCS(=O)(=O)N1CCN(S(=O)(=O)c2ccc(S(=O)(=O)NC3CC3)cc2)CC1,–,8.57%,6.51 µM (active),–
COC(=O)c1c(NC(=O)c2cccnc2Cl)sc(C(=O)N(C)C)c1C,–,7.02%,–,20.4% (inactive)
C/C(CC(=O)Nc1cccc(C(F)(F)F)c1)=N\NC(=O)c1ccncc1,–,-7.89%,4.61 µM (active),–
COCCCn1c(C(=O)NC2CCCCC2C)cc2c(=O)n3cccc(C)c3nc21 (stereo not drawn),–,8.96%,20.6 µM (active),–
CCc1ccc(N2CC(C(=O)Nc3nccs3)CC2=O)cc1 (stereo not drawn),–,-0.507%,–,12.6% (inactive)
O=C(Cc1ccccc1)NNS(=O)(=O)c1ccc([N+](=O)[O-])cc1,–,0.088%,1.46 µM (active),–
CC(C)C(=O)N1CCN(c2ccccc2NC(=O)COc2ccccc2)CC1,–,-6.41%,–,9.3% (inactive)
CCCCSc1nc(O)c(C2OC(=O)c3c2ccc(OC)c3OC)c(=O)n1-c1ccccc1 (stereo not drawn),–,0.549%,–,4.27% (inactive)
O=C(Nc1ccc(F)cc1)/C(=C1/CCCCCN1)[N+](=O)[O-],–,18.2%,–,-9.09% (inactive)
O=C(NCCN1CCOCC1)c1cc2c(=O)n3ccccc3nc2n1Cc1ccccc1,–,13.8%,–,21.5% (inactive)
CC(=O)NNc1[nH]c2c(c(=O)c1[N+](=O)[O-])c(=O)n(C)c(=O)n2C,–,-5.05%,–,-5.91% (inactive)
OC1(c2ccccc2)CCN(Cc2ccccc2)C2CCCCC21 (stereo not drawn),–,-0.282%,–,-16.4% (inactive)
COc1ccc(N(Cc2cc3ccc(C)cc3[nH]c2=O)C(=O)c2ccco2)cc1,–,1.12%,–,14.3% (inactive)
CC1Cc2ccccc2N1C(=O)CSc1nnc(Cn2nnc3ccccc32)n1C (stereo not drawn),–,-16.3%,–,-0.751% (inactive)
Cc1ccc(NC(=O)CSc2nnc(-c3ccc(S(=O)(=O)N4CCOCC4)cc3)n2C)cc1,inactive,–,–,–
CCN(CC)S(=O)(=O)c1cccc2cccnc12,–,-17.9%,7.31 µM (active),–
Cc1c2ccccc2nc2c(F)c(NC(C)C)c(F)c(F)c12,–,-3.77%,20.6 µM (active),–
O=C(CSC1=NS(=O)(=O)c2ccccc2N1)Nc1ccccc1F,–,-3.42%,6.51 µM (active),–
CNC(=O)Cn1c(C)cc(=O)c2cccc(C)c21,–,13.3%,–,10.6% (inactive)
O=C1OCc2ccc(NC(=O)c3ccccc3C(=O)O)cc21,–,2.9%,–,-11.6% (inactive)
CC(C(=O)Nc1ccccc1)N1CCN(C(=O)c2ccco2)CC1 (stereo not drawn),–,13.4%,–,19% (inactive)
CCCN(CC(=O)Nc1ccccc1OC)C(=O)CCC(=O)c1ccc(Cl)s1,–,-12.8%,–,-3.74% (inactive)

Structure (SMILES),outcome,cell number change,Potency,"lipid storage change, negative = inhibition"
CCN(C(=O)CN1CCN(c2ccccc2)CC1)c1c(N)n(Cc2ccccc2)c(=O)[nH]c1=O,–,-21.7%,13 µM (active),–
O=C(CCN1C(=O)NC2(CCCC2)C1=O)Nc1cccc(S(=O)(=O)N2CCOCC2)c1,–,2.63%,–,-1.8% (inactive)
O=C(CSc1nnc2c(Cl)cc(C(F)(F)F)cn12)Nc1ccc2c(c1)OCO2,inactive,-8.45%,–,–
O=C(CSc1ccc(C(F)(F)F)cc1[N+](=O)[O-])N1CCOCC1,inactive,-7.3%,–,–
Cc1cc(C(=O)NC2CCCCC2)c(C)n1-c1ccc(F)cc1,–,2.04%,–,6.96% (inactive)
COCC(=O)Nc1cc(C(=O)NCC(C)C)ccc1Cl,inactive,4.26%,–,–
Cc1ccc(N(CC(O)CN2CCCC2)S(=O)(=O)c2ccc(C)cc2)cc1 (stereo not drawn),–,-13%,–,-22.3% (inactive)
COc1ccc(NS(=O)(=O)c2cccc(C(=O)NCC(c3ccco3)N3CCCC3)c2)cc1 (stereo not drawn),–,21.4%,–,16.7% (inactive)
O=C1/C(=C\c2ccccc2)CCc2c1[nH]c1ccccc21,inactive,–,–,–
COc1cccc(CC(NC(C)=O)C(=O)NC2CCN(C(=O)c3ccc(Cl)cc3)CC2)c1 (stereo not drawn),–,-13.3%,3.26 µM (active),–
COc1ccccc1-c1cc(C(=O)N2CCc3ccccc3C2)c2ccccc2n1,–,-2.91%,–,12.1% (inactive)
CS(=O)(=O)c1ccccc1-c1nnc(NC(=O)c2ccc(S(=O)(=O)N3CCCC3)cc2)o1,inactive [at 0.0737 µM],–,–,–
O=C(NCC(=O)N(Cc1cccs1)C(C(=O)NC1CCCC1)c1ccncc1)c1ccco1 (stereo not drawn),inactive,–,–,–
COc1ccc(/C=C(\C#N)c2nc3ccc(C)cc3[nH]2)cc1Oc1ccc(C(F)(F)F)cc1[N+](=O)[O-],–,–,8.2 µM (active),–
O=C(Nc1cccc(S(=O)(=O)N2CCCCC2)c1)c1ccccn1,–,20.1%,–,0.112% (inactive)
COc1ccccc1Cn1c(C)nc2ccccc21,–,10.6%,–,10.5% (inactive)
COC(=O)NC1CCC(NC(=O)OC)CC1 (stereo not drawn),–,-8.14%,–,0.668% (inactive)
O=C(NCc1ccccn1)c1ccc2c(=O)n3nc(Nc4ccccc4)sc3nc2c1,–,–,4.11 µM (active),–
CCOc1ccc(NS(=O)(=O)c2ccc(C(=O)N3CCCC(C)C3)cc2)cc1 (stereo not drawn),–,20.5%,–,18.3% (inactive)
CNc1ccc(Oc2c(F)c(F)nc(F)c2F)cc1,–,-27.7%,–,5.56% (inactive)
O=c1[nH]cnc2c1cnn2Cc1ccccc1Cl,inactive,–,–,–
Cc1ccc(S(=O)(=O)N2CCN(C(=O)CSc3ncn[nH]3)CC2)cc1,–,5.31%,16.4 µM (active),–
COC(=O)CNC(c1ccccc1)c1cc(Br)ccc1NC(C)=O (stereo not drawn),–,6.76%,–,10.9% (inactive)

Structure (SMILES),outcome,cell number change,Potency,"lipid storage change, negative = inhibition"
O=C(O)CCCCCCCCCC[n+]1ccccc1,–,3.19%,–,-6.38% (inactive)
Cc1c(NC(=O)C2(c3ccccc3)CCOCC2)c(=O)n(-c2ccccc2)n1C,–,-18.3%,–,-12.2% (inactive)
COc1cnc(-c2ccccc2)nc1Oc1ccccc1C,–,-26.8%,5.17 µM (active),–
O=c1[nH]c2ccccc2nc1Cc1ccccc1,–,-29.6%,–,10.2% (inactive)
CCCCCCCCCCCCOC(=O)C[N+](C)(C)C,–,-12.3%,–,-4.89% (inactive)
O=c1ncn(-c2ccccc2C(F)(F)F)c2ncccc12,inactive,-1.22%,–,–
CCOCc1[nH]c(=S)[nH]c(=O)c1Cc1ccc(OCC)cc1,–,9.42%,–,-24.1% (inactive)
CCn1c(O)c(C(C#N)=C2N=c3ccccc3=N2)c2ccccc21,–,24.7%,–,-0.582% (inactive)
CCCCc1ccc(NC(=S)NCCO)cc1,inactive,–,–,–
Cc1ccc2c(c1)C1CN(C)CCC1N2S(=O)(=O)c1ccc(C#N)cc1 (stereo not drawn),–,-11.9%,–,4.76% (inactive)
Cc1cccc(NC(=O)c2cccc(N3C(=O)C4C5C=CC(C6CC56)C4C3=O)c2)c1 (stereo not drawn),–,-23.8%,1.3 µM (active),–
COCCCNC(=O)CSc1nc2ccccc2c(=O)n1Cc1ccc2c(c1)OCO2,–,-4.93%,–,23.2% (inactive)
Cc1cccc(C(=O)Nc2c3c(nn2C(C)(C)C)CS(=O)(=O)C3)c1,inactive,–,–,–
COc1ccccc1NC(=O)CN1CCOCC1,–,25.4%,–,20.9% (inactive)
CCC(C)NC(=O)C(Cc1ccccc1)NS(=O)(=O)c1ccc2c(c1)CCC(=O)N2 (stereo not drawn),–,1.42%,20.6 µM (active),–
COc1ccccc1NC(=O)c1c(Nc2ccccc2C)sc(C(=O)Nc2cccc(Cl)c2)c1N,–,-26.6%,1.64 µM (active),–
CCn1c(=O)c2ccccc2n(CC(=O)NCCC2=CCCCC2)c1=O,–,25.4%,–,3.41% (inactive)
CCOC(=O)C(NC(=O)CC)(Nc1ccc(S(N)(=O)=O)cc1)C(F)(F)F (stereo not drawn),–,9.23%,–,-9.17% (inactive)
COc1ccc(Cl)cc1NC(=O)CN(C)C1CCCCC1,–,-8.15%,–,10.9% (inactive)
COc1ccc(C)cc1N1CC(C(=O)Nc2ccccc2N2CCCCC2)CC1=O (stereo not drawn),–,3.68%,1.03 µM (active),–
Cc1ccc(C2C(C(=O)c3cc4ccccc4o3)=C(O)C(=O)N2CCN2CCOCC2)cc1 (stereo not drawn),inactive,-0.236%,–,–
Oc1ccc(N=Nc2ccc3ccccc3c2)cc1,inactive,-16.8%,–,–
COc1cccc(NC(=O)c2ccn(C)n2)c1,inactive,-7.57%,–,–

Structure (SMILES),outcome,cell number change,Potency,"lipid storage change, negative = inhibition"
CC1CC1C(=O)Nc1nc(-c2ccccn2)cs1 (stereo not drawn),inactive,–,–,–
CC(=O)Nc1ccc(NC(=O)CC(NC(=O)c2ccccc2)c2ccccc2)cc1 (stereo not drawn),–,19%,–,2.63% (inactive)
O=S(=O)(c1ccc2ccccc2c1)N1CCN(C2CCN(Cc3ccccc3)CC2)CC1,–,21%,5.8 µM (active),–
O=C1C(Cl)=C(Nc2ccccc2)C(=O)c2ccccc21,–,-30.2%,–,-20.8% (inactive)
CC1(C)CC(NC(=S)Nc2ccc([N+](=O)[O-])cc2)CC(C)(C)N1,–,15.8%,–,-0.0033% (inactive)
CCOc1ccc2oc(C(=O)NC(C)(C)CC)c(C)c2c1,–,-22.3%,–,5.67% (inactive)
O=C(O)CCn1c2ccccc2c2nc3ccccc3nc21,inactive,-11.8%,–,–
CC(C)Oc1ccc(C(=O)Nc2ccc3c(c2)n(C)c(=O)n3C)cc1,–,-24.3%,18.4 µM (active),–
N#Cc1cccc(NC(=O)COc2ccc(-n3ccnc3)cc2)c1,inactive,-13.2%,–,–
COc1ccccc1N1CCN(C(=O)/C=C/c2cccc([N+](=O)[O-])c2)CC1,–,9.07%,–,-0.92% (inactive)
COc1ccc(Cc2nc3ccc(C(=O)NCc4cc(C)no4)cc3o2)cc1OC,–,-13.7%,–,-19.9% (inactive)
O=c1[nH]cnc2scc(-c3ccccc3)c12,inactive,-0.547%,–,–
Cc1ccc(NC(=O)c2sccc2C)cc1[N+](=O)[O-],–,7.44%,8.2 µM (active),–
CN(C)c1ncc(S(=O)(=O)c2ccccc2)c(=O)[nH]1,–,19.4%,–,-2.86% (inactive)
C=CCn1c(=O)c2c(nc(-n3nc(C)cc3C)n2C)n(C)c1=O,inactive,–,–,–
Cc1ccc(NC(=O)CS(=O)CC(=O)Nc2ccccc2-c2ccc(C)o2)cc1 (stereo not drawn),inactive,17.8%,–,–
COC(=O)c1cc(NC(=O)CN2CCN(C(C)=O)CC2)cc(C(=O)OC)c1,–,15.4%,–,-5.4% (inactive)
CC1CCCCC1NC(=O)c1ccc(S(=O)(=O)NCC2CCCO2)cc1 (stereo not drawn),–,3.19%,–,-16% (inactive)
COc1ccc(/C=N/NC(=O)c2cccc(NC(=O)c3ccccc3Cl)c2)cc1,inactive,-0.417%,–,–
N#Cc1ccccc1S(=O)(=O)N1CCN(C(=O)CN2CCCSc3ccccc32)CC1,–,-12.9%,2.06 µM (active),–
CC1(C)CC(=O)N(c2ccc(C#N)cc2)C(=O)C1,–,-0.525%,–,2.37% (inactive)
COc1ccc(NS(=O)(=O)c2cccc(C(=O)NCC3(N4CCOCC4)CCCCC3)c2)cc1,–,1.17%,–,-19.7% (inactive)
O=C(c1ccncc1)N1CCN(C2CCCCC2)CC1,–,9.31%,–,-5.89% (inactive)
